High-throughput results deposited in PubChem BioAssay by National Center for Advancing Translational Sciences (NCATS).
TDP1 cell noCPT = qHTS for Inhibitors of human tyrosyl-DNA phosphodiesterase 1 (TDP1): qHTS in cells in absence of CPT; DT40 Tdp1-/- hTDP1 cells, no CPT, ATP luminescence, 48 h; Potency, µM (titrated, usually from 46.2 µM), without a hit: at the top dose activity change, negative = growth inhibition, most hits filed as inhibitors; actives 15% (n = 420,000); AID 686978, 2013; also: potency is read from the fitted curve at half-maximal effect; nearly all actives have a fitted effect of over 55% in size
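Stably hTDP1-transfected Tdp1-null chicken DT40 cells were treated with library compounds minus camptothecin and grown for at least 48 hr at 37 °C, after which cellular ATP was quantified by luminescence.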
IL-1B inflam inh = qHTS for Inhibitors of Inflammasome Signaling: IL-1-beta AlphaLISA Primary Screen; AID 743279, 2014; actives 4.7% (n = 360,000); activity change, % at 57.5 µM; THP-1 LPS/ATP IL-1B secretion, AlphaLISA, 16 h; stronger effect = lower value; in the data active = activity change below about -50%; inconclusive = mostly about -30% to -49%
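Secreted IL-1B measured by AlphaLISA bead assay after 16 h compound exposure of THP-1 cells; compounds (final up to 57.5 uM) added 1 h before LPS (250 ng/mL) and ATP (1.25 mM) stimulation; lower signal means less secretion.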
HT1080-NT tox = qHTS for induction of synthetic lethality in tumor cells producing 2HG: qHTS for the HT-1080-NT fibrosarcoma cell line; HT-1080-NT fibrosarcoma viability, CellTiter-Glo ATP luminescence, 48 h; Potency, µM (highest dose often 46.1 µM), for inactives: at the top dose activity, negative = less viability, actives largely listed as cytotoxic; actives 1.6% (n = 360,000);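 also: NT is the 2HG producing partner of a matched IDH1 knockdown line; potency is read from the fitted curve at half-maximal effect; 0% = DMSO-treated cells and -100% = media-only wells without cells; nearly all actives have a fitted effect of over 55% in size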
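HT-1080-NT fibrosarcoma cells (2HG-overproducing), 750 cells/well in RPMI with 5% FBS, dosed after 2 h and incubated 48 h at 37C. CellTiter-Glo luminescence normalized to DMSO and no-cell wells; concentration-response curves fitted and classed.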
DT40 TDP1 CPT = qHTS for Inhibitors of human tyrosyl-DNA phosphodiesterase 1 (TDP1): qHTS in cells in presence of CPT; chicken DT40 Tdp1-/-;hTDP1 cells + 20 nM CPT, ATP luminescence, 48 h; Potency, µM (top dose mostly 46.2 µM), for inactives: at the highest dose activity change, negative = growth inhibition, actives largely listed as inhibitors; actives 12% (n = 420,000); AID 686979, 2013; also: potency is read from the fitted curve at half-maximal effect; nearly all actives have a fitted effect of over 55% in size
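Chicken DT40 Tdp1-/- cells complemented with human TDP1, 400 cells/well, exposed to compounds plus 20 nM camptothecin for at least 48 h at 37 C; viability read as ATP content by CellTiter-Glo luminescence.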
HT1080 IDH1KD tx = qHTS for induction of synthetic lethality in tumor cells producing 2HG: qHTS for the HT-1080-IDH1KD cell line | Potency, µM (top dose mostly 46.1 µM), without a hit: top-dose activity, negative = toxicity, actives largely listed as cytotoxic | actives 2% (n = 360,000) | HT-1080 IDH1 knockdown viability, ATP luminescence, 48 h | AID 686971, 2013;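 also: potency is read from the fitted curve at half-maximal effect; 0% = DMSO wells and -100% = cell-free medium wells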
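Luminescent ATP read-out (CellTiter-Glo, 10 min at room temperature) after 48 h compound exposure at 37 °C gave viability of IDH1-knockdown HT-1080 cells. Activity was normalised to DMSO and cell-free wells, then fitted as concentration-response curves.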
* = called active by the depositor; i = inactive; ? = inconclusive; / = no result given; [ ] = remark or other dose. Most compounds without a hit are left out; they make up all but 19% or so of the library. Unless noted, calls follow the shape of the dose curve; as a rule, active = well fitted curve in the direction sought with a large enough effect; inconclusive = small, poorly fitted or top-dose-only effect, or another doubt; inactive = no such curve, though single readings can be large; an effect the other way counts as inactive or inconclusive. Unless noted, % is scaled to controls: 0 for no effect and ±100 for the full control effect.

SMILES	TDP1 cell noCPT	IL-1B inflam inh	HT1080-NT tox	DT40 TDP1 CPT	HT1080 IDH1KD tx
CC(=O)Nc1cccc(-c2ccnc3c2CC(C)(C(=O)NCc2cccs2)O3)c1 (stereo unspecified)	4.11µM*	25.8	?	?	1.64µM*
CCOC(=O)[C@]12CCC=C1N(Cc1cccc3ccccc13)C(=O)[C@H](CC(=O)NCCC(C)C)C2	20.6µM*	-54.9*	?	23.1µM*	?
Cc1cccc(-c2nc(C#N)c(N3CCCCCC3)o2)c1	?	-56.8*	-0.3%	29.1µM*	0.4%
Nc1nc(/C=C/c2ccc(F)cc2)nc(-c2ccccc2O)n1	-28.5%	20.1	-12.9%	?	-0.4%
COc1ccc(-c2cc(=O)c3ccccc3o2)cc1OC	14.6µM*	/	/	?	/
CN1CCN(c2ccc(CNS(=O)(=O)c3ccc(Cl)cc3)cc2)CC1	11.6µM*	-2.0	10.3%	?	20.4%
Nc1nc(/C=C/c2cccnc2)nc(-c2ccccc2O)n1	9.2µM*	-60.1*	0.8%	2.91µM*	-12.6%
COc1ccc(N2CCN(Cc3cc(=O)oc4ccc(Cl)cc34)CC2)cc1	-11.5%	0.0	-2.9%	?	-3.2%
CN(C)NC(=S)NC(=O)C12CC3CC(CC(C3)C1)C2	8.2µM*	0.0	-13.5%	4.11µM*	4.5%
COc1ccc(NC(=O)OCCN2CCN(Cc3ccccc3)CCC2=O)cc1	-15.9%	26.6	13.5%	-20.3%	-2.6%
CC(C)N(Cc1nc(-c2ccccc2)no1)C(=O)c1ccc(Br)o1	16.4µM*	-21.8	-28.6%	-20.0%	-18.5%
O=C(Nc1cccc(C(=O)N2CCCc3ccccc32)c1)c1ccccc1	20.6µM*	5.7	?	?	23.1µM*
CCN1CCN(c2oc(/C=C/c3ccccc3)nc2C#N)CC1	-27.6%	0.0	10.2%	-25.8%	-1.9%
COc1ccc(CNCCCSc2ncccn2)cc1OC	-17.8%	-8.4	-3.2%	1.2%	-5.4%
Cc1nnc(SCc2cc(=O)[nH]c(/N=C(\N)Nc3ccccc3)n2)s1	20.6µM*	22.5	?	?	18.4µM*
COc1cc2cnc(-c3ccccc3)c(-c3cc(OC)c(OC)c(OC)c3)c2cc1OC	13µM*	-50.8*	-28.3%	?	?
Cn1nc(-c2ccc(Cl)cc2)c2cc(C(=O)N3CCN(c4ccccn4)CC3)sc21	5.8µM*	1.2	-9.4%	5.8µM*	-2.0%
Cc1cc(Cl)ccc1C(O)c1ncc(-c2cccc3ccccc23)[nH]1 (stereo unspecified)	?	-27.4	?	?	?
Cc1ccccc1C(=O)Nc1ccc(Br)c(C)n1	9.2µM*	-2.9	-1.5%	?	0.5%
CCOC(=O)[C@]12CCC=C1N(Cc1cccc3ccccc13)C(=O)[C@H](CC(=O)NCc1ccc(OC)c(OC)c1)C2	16.4µM*	?	?	?	?
CCOC(=O)C(=O)NC1CC=CCC1c1ccc2c(c1)OCO2 (stereo unspecified)	-5.6%	-21.7	6.6%	2.9%	17.3%
COc1ccc(OC)c(CCNC(=O)C(C)n2nc(C)c3c(C)n(-c4ccccc4)nc3c2=O)c1 (stereo unspecified)	?	0.0	-1.2%	?	-13.3%
Cc1cccc(NC(=O)c2ccc(S(=O)(=O)N3CCCCCC3)cc2)n1	13µM*	-69.6*	-18.3%	-3.6%	-5.1%
CC(=O)Nc1cncc(-c2cccc(S(C)(=O)=O)c2)n1	-1.2%	-12.5	?	1.1%	9.9%
C#CCN(C[C@@H]1[C@@H](OC(=O)NCc2ccc(OC)c(OC)c2)[C@@H](OC(=O)NCc2ccc(OC)c(OC)c2)CN(C(=O)OC(C)C)N1C(=O)OC(C)C)S(=O)(=O)c1ccc(C)cc1	9.2µM*	?	1.5%	11.6µM*	-9.4%
SMILES	TDP1 cell noCPT	IL-1B inflam inh	HT1080-NT tox	DT40 TDP1 CPT	HT1080 IDH1KD tx
CN(Cc1cccc(F)c1)C(=O)CNS(=O)(=O)c1ccc2ccccc2c1	-23.7%	17.6	-14.1%	-7.5%	-19.3%
O=C(CCN1C(=O)c2cccc3cccc(c23)C1=O)Nc1ccon1	-4.3%	5.2	5.2%	-1.3%	2.4%
CCN(CC)CCN(C(=O)/C=C/c1cccs1)c1nc2ccc(OC)cc2s1	-0.3%	11.2	1.3%	2.5%	0.5%
C=CC(COCc1ccccc1)N([C@@H](Cc1ccccc1)C(=O)OC)S(=O)(=O)c1ccccc1Br (stereo partly specified)	23.1µM*	11.9	-4.7%	?	-8.9%
COc1ccc(N(CC(=O)NCc2ccco2)S(=O)(=O)c2ccc(OC)c(OC)c2)cc1	-14.1%	13.3	-1.1%	-12.1%	-3.6%
CC(C)OC(=O)c1cccc(C(=O)OCc2ccco2)n1	20.6µM*	-73.8*	-2.4%	?	23.7%
C=CCn1c(O)c(N=NC(=S)Nc2ccc(OC)cc2)c2ccccc21	4.61µM*	9.1	-10.3%	3.66µM*	-20.2%
COC(=O)c1ccc(N2C(c3cc(OC)cc(OC)c3)=Cc3ccc(-c4cccnc4)cc3C2CC(=O)C2CC2)cc1 (stereo unspecified)	?	22.0	-0.9%	?	-2.2%
CCOC(=O)c1sc2nc(C)nc(NCCc3ccccn3)c2c1C	20.6µM*	-54.7*	14.7%	20.6µM*	3.9%
CCN(CC)CCN(C(=O)c1cc2ccccc2cc1OC)c1nc2ccc(F)cc2s1	?	-58.6*	18.4µM*	18.4µM*	?
O=C1CCCN1CCC12CC3CC(CC(C3)C1)C2	20.6µM*	77.6	0.3%	?	-3.0%
c1ccc(CNc2nc(-c3ccccc3)nc3ccccc23)cc1	-19.6%	-89.3*	-26.5%	-17.5%	?
COc1ccc(CCNCC(C)c2ccccc2)cc1 (stereo unspecified)	-20.2%	-6.7	15.4%	-10.1%	-0.3%
COc1ccc2[nH]c(=O)c(CN(c3ccc(C)c(C)c3)S(C)(=O)=O)cc2c1	-26.7%	-9.1	-10.9%	-22.4%	-1.1%
COc1ccccc1N(C)S(=O)(=O)c1ccc(Cl)c(C(=O)N2CCC2)c1	?	16.6	1.3%	16.4µM*	0.1%
COc1ccc(C2=NNC(c3cccs3)=Nc3ccc(OC)cc32)cc1	-27.2%	-22.3	-6.2%	-11.1%	0.1%
C=C1CCN([C@@H](CC(C)C)C(=O)NCc2ccc(OC)cc2)S(=O)(=O)c2ccccc21	23.1µM*	6.0	8.9%	?	1.5%
Cc1c(-c2cccc(NC(=O)c3ccc(F)c(F)c3)c2)nc2ncccn12	13µM*	/	/	?	/
Cc1ccc(-n2nc(CO)c(C(=O)NCc3cccnc3)n2)cc1	-14.7%	/	/	?	/
COc1cc(CNCCO)ccc1OCCc1ccccc1	25.9µM*	-17.5	-18.7%	?	-23.3%
COc1ccc(-c2nc3c(C)cc(Br)cn3c2CC2CCCCC2)cc1OC	?	4.1	?	?	?
C=CCNC(=O)COC(=O)C1CCN(S(=O)(=O)c2ccc3c(c2)OCCO3)CC1	-3.0%	i	-11.9%	0.0%	-5.9%
